Where “and” joins values, the source holds several entries; their conditions need not be identical. Equal entries are not always repeated. Some compounds were tested as several samples or in several runs, with calls that do not always agree. Calls of active or inactive are those of the source. Unless noted, the rule behind the calls is not given here.

The test system of assay [1] is Aerobactin synthetase IucA (Klebsiella pneumoniae). The assay can be described thus: inhibition of K. pneumoniae IucA enzyme – biochemical, Tocris library, absorbance (AID 1345561).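 Note: 100% = enzyme without compound and 0% = no enzyme.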 The settings on record: purified IucA enzyme assay, absorbance (OD) read-out; stronger effect = lower value;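 tested at 8 µM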.
The nature of assay [2]: viability loss with induced miR-34 in A549 – imaging, A549 dox-inducible miR-34, nuclei and caspase counts, primary screen (AID 1347080;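 active = compounds whose cell count with miR-34 switched on is under 0.7 times the count with it off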). The following applies: A549 miR-34 inducible, Hoechst nuclei count, 48 h.
The nature of assay [3]: chitosan synthesis blockers in C. neoformans – flow cytometry, Cibacron Brilliant Red staining (AID 1347148).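 Note: compound exposure lasted three days at 37 degrees C.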 The following applies: Cryptococcus neoformans chitosan, stronger effect = lower value; at 10 µM unless noted. (In general: In flow cytometry, cells or beads pass a laser one at a time.)
Assay [4] is described as follows: galactose survival enhancers in mitochondrial complex I cybrids – cell-based, galactose medium, ATP luminescence, primary screen (AID 1645843;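 active = z-score of at least 1.8 in each of two replicates, scored against plate mean and spread of sample wells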;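 note: positive z means more ATP and so rescue of galactose-driven cybrid death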). The following applies: complex I mutant cybrid cells, 72 h, stronger effect = higher value.
Assay [5] in a line: compounds altering circadian rhythm period length – cell-based, LOPAC library, luminescence reporter (AID 2774).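 Note: values are relative to mean of DMSO wells on each plate.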 The following applies: circadian reporter cells, at 7 µM, actives lie on both sides.
Assay [6] concerns Hepatitis C virus NS3 helicase. Briefly: blockers of NS3h binding to ssDNA – biochemical, fluorescence polarization, LOPAC1280 library, primary screen (AID 687035; in the data active = inhibition above about 37%). The settings on record: Purified HCV NS3 helicase, Cy5-dT15 ssDNA binding fluorescence polarization; stronger effect = higher value; concentration not given here. A general note: In fluorescence polarisation assays a small probe gives low polarisation when free and higher when bound to something large.

Assay [7] is described as follows: compounds altering Cy5-DNA-NS3h complex signal – biochemical, LOPAC1280, artefact control for HCV NS3 helicase inhibitor project (AID 687037). The settings on record: Cy5-DNA-NS3h complex fluorescence interference counterscreen. A general note: Counterscreens check selectivity or assay interference.
Assay [8] is described as follows: blockers of cellular phospholipid synthesis – cell-based, LOPAC library, screen 4, primary screen (AID 1347384). The settings on record: animal cells, phospholipid biosynthesis inhibition screen; at 10 µM.
Assay [9] is described as follows: MELAS cybrid and Rieske KO viability enhancers – cell-based, MELAS cybrids, Rieske KO mouse fibroblasts, CellTiter-Glo, primary screen (AID 1508586;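 active = mean z-score across replicates of 1.96 or higher in either the MELAS or the Rieske mutant cell line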;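 note: z relative to plate mean and SD of compound and empty wells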). The following applies: low glucose.
Assay [10] can be described thus: P. berghei load reduction in hepatocytes – cell-based, HepG2, luciferase luminescence, HepG2 viability, primary screen (AID 624349; in the data active = parasite load remaining mostly below about 12%, no sharp cut-off; inactive = mostly above about 10%;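 note: 100% = mean of DMSO negative control wells on the same plate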). The settings on record: P. berghei liver stage in HepG2, luciferase luminescence, concentration not given here; parasite load remaining: stronger effect = lower value; viability: measured here: HepG2 viability without parasites.
Setting [11] is: stronger effect = lower value, cell number ratio, induced over uninduced.
The mark [12] stands for this setting: measured here: relative caspase fold change +Dox/-Dox.
Setting [13] is: measured here: total cells with miR-34 induction, stronger effect = lower value.
Where [14] appears, read: measured here: total cells without miR-34 induction.
Setting [15] is: MELAS cybrid survival, CellTiter-Glo 48 h, stronger effect = higher value.
The mark [16] stands for this setting: Rieske KO mouse fibroblast survival, CellTiter-Glo 72 h.

Take `CCCCCCCCCCCCC/C=C/[C@@H](O)[C@H](CO)NC(C)=O`: the remaining activity in assay [1] was 114% (inactive). The fold change is 0.919 (inactive) and 1.02 (inactive) and 0.95 (inactive) in [2] (setting [11]); 1.09 and 0.67 and 0.924 in assay [2] (setting [12]). Also, the cell count in assay [2] (setting [13]) was 5360 and 6170 and 8250; in assay [2] (setting [14]), 5840 and 6040 and 8680. Besides, the fold fluorescence in assay [3] was 5.52 (inactive). In [4], the z-score is -1.23 (inactive).
With `COc1ccc(CCN(C)CCc2ccc(OC)c(OC)c2)cc1OC`, the period change in [5] was 0.045 h (inactive). The inhibition in [6] was -1% (inactive). Further, the fluorescence ratio (interference) in assay [7] is 1 (inactive). For the same molecule, in assay [1], the remaining activity is 104% (inactive). The fold change was 0.949 (inactive) and 0.925 (inactive) and 0.899 (inactive) in [2] (setting [11]); 1.08 and 1.5 and 0.778 in assay [2] (setting [12]). The cell count in [2] (setting [13]) is 8830 and 6070 and 8850; in assay [2] (setting [14]), 9310 and 6560 and 9840. Besides, in assay [3], the fold fluorescence is 2.96 [at 139.1 µM] (inactive). Besides, in [8], the result was inactive. Besides, in [4], the z-score is -0.285 (inactive) and -0.27 (inactive).
For `CN(C)c1ccc(/C=C2\C(=O)Nc3ccccc32)cc1`, the period change in assay [5] was -0.18 h (inactive). Also, the inhibition in assay [6] was -2% (inactive). Further, the fluorescence ratio (interference) in assay [7] was 0.9 (inactive). For the same molecule, the remaining activity in assay [1] was 109% (inactive). The fold change was 1.15 (inactive) and 1.05 (inactive) and 0.834 (inactive) in assay [2] (setting [11]); 1.24 and 1.39 and 0.903 in assay [2] (setting [12]). Also, the cell count in assay [2] (setting [13]) is 7000 and 1360 and 6590; in assay [2] (setting [14]) it was 6070 and 1300 and 7900. Also, in [3], the fold fluorescence is 5.59 [at 189.2 µM] (inactive). For the same molecule, in [8], the call was inactive. Moreover, the z-score in [4] is 3.25 (active) and 0.195 (inactive).
In the case of `COc1ccccc1N1CCN(CCN2C(=O)CC3(CCCC3)CC2=O)CC1`, in assay [5], the period change was -0.035 h (inactive). Also, the inhibition in assay [6] is -5% (inactive). The fluorescence ratio (interference) in assay [7] is 1 (inactive). In assay [1], the remaining activity was 96.2% (inactive). The fold change was 1.01 (inactive) and 0.904 (inactive) and 0.921 (inactive) in assay [2] (setting [11]); 1.78 and 0.65 and 0.553 in assay [2] (setting [12]). The cell count in [2] (setting [13]) was 10300 and 7050 and 8240; in assay [2] (setting [14]), 10200 and 7800 and 8940. The molecule was classed as inactive in [8]. Also, the z-score is -0.152 (inactive) in [9] (setting [15]); -0.237 in assay [9] (setting [16]); -0.235 (inactive) and -0.615 (inactive) in assay [4].
Regarding `CN(C(=O)CCCOc1ccc2[nH]c(=O)ccc2c1)C1CCCCC1`, the period change in [5] is -0.015 h (inactive). Also, the parasite load remaining in [10] is 30.5% (inactive). The viability in assay [10] is 71.5%. In [6], the inhibition is -1% (inactive). Moreover, the fluorescence ratio (interference) in [7] was 1 (inactive). In addition, in assay [1], the remaining activity is 117% (inactive). The fold change in [2] (setting [11]) is 1.04 (inactive) and 0.982 (inactive) and 0.9 (inactive); in assay [2] (setting [12]), 2.05 and 0.725 and 1.16. For the same molecule, the cell count is 8910 and 7180 and 9490 in assay [2] (setting [13]); 8530 and 7310 and 10500 in [2] (setting [14]). In assay [8], the molecule was called inactive. The z-score in assay [9] (setting [15]) was 0.542 (inactive); in [9] (setting [16]), -0.471; in assay [4] it was -0.385 (inactive) and 0.22 (inactive) and -0.02 (inactive).
Consider `COc1ccccc1N1CCN(CCCCN2C(=O)c3ccccc3C2=O)CC1`, for which, in [5], the period change is 0.18 h (inactive). Further, the inhibition in [6] was -3% (inactive). Also, the fluorescence ratio (interference) in assay [7] is 1 (inactive). For the same molecule, in assay [1], the remaining activity was 97.1% (inactive). The fold change is 1.11 (inactive) and 0.969 (inactive) in assay [2] (setting [11]); 1.56 and 0.971 in assay [2] (setting [12]). Further, the cell count in [2] (setting [13]) is 9310 and 9300; in assay [2] (setting [14]), 8410 and 9600. Besides, in assay [8], the molecule was called inactive. Besides, in [4], the z-score is -0.155 (inactive) and -0.92 (inactive).

Broadly, the remaining activity is the signal under treatment as a percentage of the control signal. Usually inhibition stands for the drop in the measured response relative to a control, in per cent. For orientation: viability means a per cent measure of how many cells are alive, often set against a control.
